Assay outcomes deposited in PubChem BioAssay by National Center for Advancing Translational Sciences (NCATS).
Shown are actives, neighbours in structure and some others; about 19% of the full set was active somewhere.
CHX counter: counter-screen hit for Shiga toxin inhibitors, cycloheximide; cell reporter, cycloheximide protein synthesis inhibition counterscreen; max response, %; 300,000 tested, 12% active; AID 2314; in the data active means max response mostly above about 13%, no sharp cut-off; inactive means mostly below about 14%; further: read at 38.3 µM for the half of the compounds with a filed dose
Shiga inhibitor: blocks Shiga toxin action in Vero cells | Vero cells, Shiga toxin protein synthesis inhibition reporter | inhibition, % at 38.7 µM | 290,000 tested, 9.2% active | AID 2315; in the data active means inhibition mostly above about 28%, no sharp cut-off; inactive means mostly below about 43%
Pf growth 96h: P. falciparum growth inhibition at 96 hour, primary screen for plastid delayed-death inhibitors | P. falciparum luciferase reporter growth, 96 h | Potency, µM (top dose mostly 28.7 µM), most hits filed as inhibitors | 320,000 tested, 6.9% active | AID 504834
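Two-generation exposure (96 h) targets delayed-death phenotype. Reporter parasites carrying integrated firefly luciferase, in red cells at 2% hematocrit and 0.05% parasitemia final, kept at 37 C, 5% CO2; luminescence loss indicates inhibition.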
Pf growth 48h: inhibits P. falciparum growth in the first generation, 48 h. P. falciparum luciferase growth in erythrocytes, 48 h. Potency, µM (doses to about 28.7 µM), usual class: inhibitors. 310,000 tested, 5.9% active. AID 504832
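Compounds are pin-transferred into medium, infected erythrocytes (2% hematocrit, 0.1% parasitemia final) are added, and plates sit one parasite generation at 37 C in 5% CO2. Detection reagent is then added and luminescence measured.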
AMA1-RON2 inh: disrupts binding of P. falciparum AMA1 to RON2; 360,000 tested, 0.2% active; Potency, µM (highest dose often 58.2 µM), usual class: inhibitors; AID 720542; AlphaScreen AMA1-biotinylated RON2 peptide binding; further: nearly all actives have a fitted effect of over 45% in size
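AMA1 (3D7) with his tag at 25 nM final met compounds first, then biotinylated RON2 peptide at 25 nM; detection used donor plus acceptor beads, 10 µg/mL apiece, read by AlphaScreen after 30 min at room temperature.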
SARS PLP yeast: inhibitors of SARS-CoV papain-like protease in yeast; S. cerevisiae expressing SARS-CoV PLpro, growth rescue; Potency, µM (series often up to 32.9 µM), hits mostly activators; 330,000 tested, 0.19% active; AID 485353; calls by dose curve; further: nearly all actives have a fitted effect of over 55% in size
A number is an active result; – = inactive; ? = inconclusive; · = not tested or not shown; + = active, no number; [ ] = remark or other dose. Unless noted, the call rests on the fitted dose curve; in most records, active means well fitted curve in the direction sought with a large enough effect; inconclusive means small, poorly fitted or top-dose-only effect, or another doubt; inactive means no such curve, though single readings can be large; an effect the other way counts as inactive or inconclusive.

SMILES	CHX counter	Shiga inhibitor	Pf growth 96h	Pf growth 48h	AMA1-RON2 inh	SARS PLP yeast
O=C(CCN1C(=O)C2C3C=CC(C3)C2C1=O)Nc1ccccc1 (stereo not drawn)	–	–	–	–	–	–
Cc1cc(=O)n2nc(N3CCC(C(=O)NC4CCCc5ccccc54)CC3)sc2n1 (stereo not drawn)	–	–	0.59µM	?	–	–
CCOc1ccc(-n2c(SCC(N)=O)nc3c(c2=O)SCC3)cc1	–	–	–	8.3µM	–	–
Cc1cc(C)c2sc(NNC(=O)C3COc4ccccc4O3)nc2c1 (stereo not drawn)	–	–	–	–	–	–
COc1ccc(OC)c(N)c1	–	–	17µM	9.3µM	?	–
COc1ccc(NC(=O)CN2C(=O)NC3(CCCCC3C)C2=O)cc1OC (stereo not drawn)	·	·	–	?	–	–
COc1cc(C(=O)N[C@@H](Cc2c[nH]c3ccccc23)C(=O)O)cc(OC)c1OC	35	67	–	–	–	–
COc1ccc(OCC(=O)Nc2c(C(=O)N3CCN(C)CC3)oc3ccccc23)cc1	–	–	9.3µM	–	–	?
COc1cc(CNC(C)C23CC4CC(CC(C4)C2)C3)ccc1OCC(=O)NC(C)(C)C (stereo not drawn)	–	–	–	10µM	–	–
O=C(NCCCCNC(=O)c1ccc(Br)cc1)c1ccc(Br)cc1	–	–	–	–	–	–
Clc1nc(-c2ccccn2)nc2scc(-c3ccccc3)c12	93	+	–	?	–	–
CC1=CCC2C(=O)N(c3ccc4ccccc4n3)C(=O)C2C1 (stereo not drawn)	9.4	–	–	–	–	–
CN1CCc2c(sc3c2c(=O)n(-c2ccccc2)c2nnc(SCc4ccccc4)n32)C1	–	–	·	6.6µM	–	–
CSc1nc2ccccc2n1CC(=O)Nc1c(C)n(C)n(-c2ccccc2)c1=O	–	–	10µM	–	–	–
CCn1c(SCC(=O)NNC(=O)c2ccco2)nnc1-c1ccco1	–	–	–	–	–	–
O=C(Nc1cccc(Cl)c1)c1ccc(-n2cncn2)c([N+](=O)[O-])c1	–	–	?	12µM	–	–
CN(Cc1ccccc1)C1(CNC(=O)CCC(F)(F)F)Cc2ccccc2C1	–	·	15µM	–	–	–
O=C(CNc1ccccc1)N/N=C/c1cc([N+](=O)[O-])ccc1N1CCCC1	–	–	?	–	–	?
Cc1ccc2nc(N3C(=O)C(O)=C(C(=O)c4ccc(C)o4)C3c3cccc(O)c3)sc2c1 (stereo not drawn)	30.7	63.1	–	–	–	–
CC(C(=O)Nc1cc([N+](=O)[O-])ccc1Cl)N1CCN(c2ccc(O)cc2)CC1 (stereo not drawn)	–	–	13.1µM	–	–[2.32 µM]	?
CC(Oc1ccc(F)cc1)C(=O)Nc1sc2c(c1C(=O)NCc1cccnc1)CCCC2 (stereo not drawn)	–	–	6.57µM	8.28µM	–	–
O=C1C(Cl)=C(NCCc2ccccc2)C(=O)c2ccccc21	·	·	·	·	13µM	·
O=C(NCCCN1CCCC1=O)C1CCN(S(=O)(=O)c2ccccc2)CC1	·	·	?	?	–	–
CCCCn1c(N)c(N(CC(C)C)C(=O)c2ccc(N3C(=O)c4ccccc4C3=O)cc2)c(=O)[nH]c1=O	·	·	–	–	–	–
Cc1ccc(S(=O)(=O)N(C)C)cc1-n1c(SCC(=O)Nc2ccc(F)cc2)nc2ccccc2c1=O	–	–	9.3µM	9.3µM	–	–
SMILES	CHX counter	Shiga inhibitor	Pf growth 96h	Pf growth 48h	AMA1-RON2 inh	SARS PLP yeast
COc1ccccc1NC(=O)C(C)OC(=O)CSCC(=O)Nc1cc(C)on1 (stereo not drawn)	·	·	–	–	–	–
O=C(NCCCN1CCCC1=O)c1cc2c(s1)CCCCC2	48.7	73.2	–	–	–	–
Cc1cc2c(s1)c1cnn(Cc3ccccc3F)c(=O)c1n2C(C)C	–	–	·	·	·	·
O=C(CCc1nc(-c2ccc(Cl)cc2)no1)NCc1ccccc1CN1CCOCC1	·	·	–	–	–	–
O=C(NCCN1CCN(S(=O)(=O)c2ccc([N+](=O)[O-])cc2)CC1)C(=O)Nc1ccccc1	–	–	?	–	–	–
FC(F)(F)c1cc(C(F)(F)F)c2ccc(N/N=C/c3ccccc3)nc2n1	–	–	0.47µM	–	–	–
CN(Cc1ccccn1)C(=O)c1ccc2nc(Cc3cccc(Cl)c3)oc2c1	–	–	?	–	–	–
CC1(C)CC(=O)C(CSC(=O)c2ccccc2)C(=O)C1	·	·	·	·	–	·
OC1CCN(C(=S)NCCc2ccccc2)CC1	–	–	–	·	–	–
CCOc1ccccc1Nc1ncnc2c1cnn2-c1ccccc1	–	–	?	?	–	–
Oc1ccc(Nc2ncnc3c2oc2ccccc23)cc1	40.5	32.9	–	–	–	–
CCOC(=O)c1ccc(NC(=O)C(CC)CC)cc1	29.9	71.2	·	–	–	–
Cc1ccc(N2C(=N)/C(=C3/Nc4ccccc4S3)C(c3ccccc3)C2=O)cc1 (stereo not drawn)	43.8	62.0	?	–	–	–
COc1ccc(C2Nc3ccccc3C(=O)N2Cc2ccccc2)cc1OC (stereo not drawn)	·	·	·	·	–	·
Fc1ccccc1OCCCN1CCOCC1	–	–	–	–	–	·
Cn1c(Oc2ccc(Cl)cc2)c(C=O)c2ccccc21	–	–	9.3µM	?	–	–
COCC(C)n1c(C)cc(C(=O)COC(=O)c2oc3ccccc3c2C)c1C (stereo not drawn)	–	–	·	–	?	–
CCCCc1cc(=O)oc2cc(C)cc(OCC(=O)NCc3ccncc3)c12	–	–	2.33µM	?	–	–
CCOC(=O)c1cnc(SC)nc1Oc1cccc(NC(=O)c2cccc(Cl)c2Cl)c1	–	–	–	–	–	–
Cc1ccc(SCCC(=O)NCC2CCCO2)cc1 (stereo not drawn)	13	–	·	–	–	–
CC(=O)Nc1ccc(-c2csc(Nc3ccc(S(N)(=O)=O)cc3)n2)cc1	–	–	–	?	–	–
CC(=O)c1ccc(Nc2cc(C)nc3ccc(C)cc23)cc1	–	–	–	3.7µM	–	–
CCCCCn1c(N2CCN(Cc3ccccc3)CC2)nc2c1c(=O)[nH]c(=O)n2C	–	–	?	12µM	–	–
Cc1ccc(NC(=O)N2CCCCCC2)cc1C	44.3	69.0	–	–	–	–
CCCn1nnc(NC(=S)NC(=O)/C=C/c2ccco2)n1	–	–	–	–	–	–
O=C(CCN1C(=O)/C(=C\c2ccccc2)SC1=S)NCCCN1CCOCC1	–	–	7.4µM	13µM	–	–
N#Cc1ccccc1NC(=O)COC(=O)/C=C/c1ccc(S(=O)(=O)N2CCOCC2)cc1	·	·	·	·	–	–
O=C(Nc1ccccn1)c1ccc2ccccc2n1	66	81	–[5.75 µM]	–	–	–
CCOc1ncccc1C(=O)Nc1ccc(F)c(F)c1	–	–	–	–	–	–
